Assay results published in the supplement of paper PMC9262897, “Low-cost anti-mycobacterial drug discovery using engineered E. coli” (Nature Communications, 2022).
Structures can show the parent of a compound that is named as a salt. ± gives the standard deviation of the averaged measurements.

System: E. coli TESEC Mtb Alr
Assay: growth (OD600 after 10 h); higher = more growth (less inhibition)
Conditions: arabinose 100 nM; compound 0.1 mM; raw OD600 reference: median of DMSO wells 0.413, cell-free background 0.052
Description: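 TESEC Mtb Alr E. coli (ΔaraC ΔtolC ΔentC Δalr ΔdadX, arabinose-inducible Mtb Alr) or the Alr+ wild-type control strain, grown in defined M9-fructose medium without D-alanine in 96-well plates with Prestwick library compounds at 0.1 mM and 1% DMSO. Low Alr induction is 0.1 µM arabinose and high induction is 10 mM arabinose.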

Row | SMILES | growth
1 | O=C1c2ccccc2C(=O)C1c1ccccc1 [Phenindione] | 0.408 ± 0.0092
2 | CC(C)NC(=N)NC(=N)Nc1ccc(Cl)cc1 [Proguanil hydrochloride] | 0.422 ± 0.009
3 | Cc1[nH]cnc1CN1CCc2c(c3ccccc3n2C)C1=O [Alosetron hydrochloride] | 0.387 ± 0.012
4 | O=c1cc(-c2ccc(O)c(O)c2)oc2cc(O)cc(O)c12 [Luteolin] | 0.152 ± 0.019
5 | O=C1OC(CN2CCOCC2)CN1/N=C/c1ccc([N+](=O)[O-])o1 (stereo not drawn) [Furaltadone hydrochloride] | 0.0601 ± 0.0022
6 | O=C(c1ccc(OCCN2CCCCC2)cc1)c1c(-c2ccc(O)cc2)sc2cc(O)ccc12 [Raloxifene hydrochloride] | 0.41 ± 0.007
7 | CNS(=O)(=O)Cc1ccc2[nH]cc(CCN(C)C)c2c1 [Sumatriptan succinate] | 0.417 ± 0.0056
8 | Cc1ccc(C)c(OCCCC(C)(C)C(=O)O)c1 [Gemfibrozil] | 0.354 ± 0.037
9 | O=C(NCC(O)CO)c1c(I)c(C(=O)NCC(O)CO)c(I)c(N(CCO)C(=O)CO)c1I (stereo not drawn) [Ioversol] | 0.408 ± 0.015
10 | CN(C)CCOC(c1ccc(Cl)cc1)c1ccccn1 (stereo not drawn) [Carbinoxamine maleate salt] | 0.393 ± 0.015
11 | C=CCSCC1Nc2cc(Cl)c(S(N)(=O)=O)cc2S(=O)(=O)N1 (stereo not drawn) [Althiazide] | 0.383 ± 0.006
12 | CC(=O)OCC(=O)[C@@]1(O)[C@H](C)C[C@H]2[C@@H]3CCC4=CC(=O)C=C[C@]4(C)[C@@]3(F)[C@@H](O)C[C@@]21C [Dexamethasone acetate] | 0.396 ± 0.011
13 | CC(C)(C)NCC(O)c1ccc(O)c(CO)c1 (stereo not drawn) [Salbutamol] | 0.43 ± 0.0098
